Bioassay records (PubChem)
Rows were chosen to be rich in hits. Some 9% of all compounds tested hit in one or more screens of this group.
IMPase cell inh – cell-permeable inhibitors of inositol monophosphatase (IMPase). P97697. CHO-M1 cells, IP1 accumulation, HTRF TR-FRET ratio. inhibition (IP1 accumulation), % at 46.1 µM. 120,000 tested, under 10 active. AID 901; active = well fitted curve in the direction sought with a large enough effect in the signal ratio, not every such curve was filed as active; inconclusive = small, poorly fitted or top-dose-only effect, or a change in a side signal; inactive = no such curve, though single readings can be large or run the other way; the % refers to the signal ratio;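 note: cells stimulated with carbachol in lithium chloride buffer; plate controls were DMSO basal wells for no effect and reference inhibitor wells for full effect; higher means more IMPase inhibition seen as more IP1 and lower FRET ratio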
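Elevated IP1 in lysates lowers TR-FRET signal (665/620 ratio and 620 channel reported). Cells were CHO-M1, given carbachol (50 uM as added) plus 50mM LiCl, pH 7.4, 30 min, 37C; compounds titrated up to 46 uM; AC50 by Hill equation.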
HPGD block – blocks human HPGD enzyme activity; purified HPGD, NADH fluorescence kinetic, PGE2 substrate; P15428; AID 894; Potency, µM, inactives show at the top dose activity change, negative = inhibition, most hits filed as inhibitors; 4.3% of 150,000 active; note: potency is the fitted concentration of half-maximal effect
Target sequence (P15428 whole entry, looked up): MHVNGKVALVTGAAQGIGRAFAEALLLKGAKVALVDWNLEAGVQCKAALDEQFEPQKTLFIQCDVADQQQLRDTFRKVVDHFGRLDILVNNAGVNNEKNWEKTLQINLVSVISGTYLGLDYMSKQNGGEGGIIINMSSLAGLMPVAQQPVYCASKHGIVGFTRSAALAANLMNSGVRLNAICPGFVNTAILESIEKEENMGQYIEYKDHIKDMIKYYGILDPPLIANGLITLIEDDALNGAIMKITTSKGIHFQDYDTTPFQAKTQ
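NADH formation kinetics: reaction with 30 uM PGE2 and 1 mM NAD+ (final), 20 nM enzyme, Tris-HCl pH 8 with Tween 20, after 15 min compound preincubation at room temperature. Fluorescence change, last versus first of five reads.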
ALDH1A1 inh – blocks purified human ALDH1A1 activity; P00352; Purified ALDH1A1, NADH fluorescence, propionaldehyde substrate; Potency, µM (doses to about 75.3 µM), for inactives: top-dose activity, negative = inhibition, usual class: inhibitors; 7.3% of 220,000 active;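 note: potency is the fitted concentration of half-maximal effect; plate controls were no enzyme wells and a reference inhibitor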
An asterisk follows results filed as active; ? = inconclusive; . = not tested or not shown; [ ] = another dose, or the depositor's remark. Unless noted, calls come from the whole dose curve; as a rule, active = well fitted inhibition curve with a large enough effect (not every such curve was filed as active); inconclusive = small, poorly fitted or top-dose-only effect, or another doubt; inactive = no such curve, though single readings can be large or run the other way. Unless noted, % is set by controls: 0 for no effect and ±100 for the full control effect.

SMILES | IMPase cell inh | HPGD block | ALDH1A1 inh
CC1=NN(C(=S)Nc2ccccc2)C(C)(C)C1 | . | . | -6%
O=C(NC(Cc1ccccc1)c1ccc2c(c1)OCCCO2)c1ccccc1 (stereo not given) | -6 | -21% | -5%
COc1ccc(S(=O)(=O)NCC2CCCN(C(=O)c3cccs3)C2)cc1 (stereo not given) | . | . | 1.1µM*
Cc1ccnc(NC(NC(=O)C(C)C)(C(F)(F)F)C(F)(F)F)c1 | . | -7% | 0%
CN(Cc1nc(-c2cccnc2)no1)S(=O)(=O)c1ccccc1 | -4 | -11% | ?
COC(=O)Oc1ccc(/C=N/NC(=O)CSCc2ccccc2Br)cc1OC | 13 | -5% | 13µM*
COc1ccc(C(C)(C)C)cc1NC(=O)COC(=O)C(C)C | . | . | 1%
CCCCS/C(=C(/C#N)C(N)=O)c1cc2c([nH]1)CCCC2 | 13 | ? | 14µM*
Brc1ccccc1-c1nnc(COc2cccc3cccnc23)o1 | 12 | ? | ?
O=C(O)C1=C[C@@H](O)[C@@H](O)[C@H](O)C1 | -2 | -3% | 12%
Cc1ccc(/C=N/NC(=O)CCSc2ccccc2)cc1 | . | -19% | -5%
COc1cc(S(=O)(=O)Nc2ccc(C)cc2)ccc1N=Cc1c(C)c(C#N)c(=O)n(C)c1O | . | . | -2%
COc1ccccc1CNC(=O)C(C)c1ccc([N+](=O)[O-])cc1 (stereo not given) | . | . | 5%
O=C1c2ccccc2-c2n[nH]c3cccc1c23 | -15 | -21% | 3.2µM*
CCCCN(CCCNC(=O)c1c(C)cc(=O)oc1C)c1ccccc1 | 8 | -12% | 22µM*
O=C1/C(=C/c2ccco2)CCc2ccccc21 | . | -7% | 28µM*
COc1ccc(NC2=NC(=S)N(c3ccccc3C)C23CCCCC3)cc1 | -3 | -12% | -13%
Brc1ccc(-c2cnco2)cc1 | . | . | 3%
CC(C)C(=O)Nc1cccc(NC(=O)c2ccc(Cl)cc2Cl)c1 | . | -4% | 11%
NC(=O)CNC(=O)[C@@H]1CC2(CC(c3cccc([N+](=O)[O-])c3)=NO2)CN1C(=O)c1ccccc1 (stereo not given in full) | 3 | -11% | 1µM*
CCCCCn1c(CN2CCN(C(=O)OCC)CC2)nc2c1c(=O)[nH]c(=O)n2C | 13 | 0% | 11µM*
CCOC(=O)c1ccc(NC(=O)c2c(-c3c(F)cccc3Cl)noc2C)cc1 | 2 | . | .
CCCOC(=O)/C(=C\c1ccc([N+](=O)[O-])o1)NC(=O)c1ccccc1 | 14 | -14% | -3%
Cc1nc2sc(C(c3ccc(Cl)cc3)N3CCN(c4ccccc4F)CC3)c(O)n2n1 (stereo not given) | 4 | -10% | 7%
O=C(N/N=C/c1ccccc1)c1[nH]c2ccc(Br)cc2c1-c1ccccc1 | -7 | -22% | -4%
SMILES | IMPase cell inh | HPGD block | ALDH1A1 inh
COc1cc(NC(=O)CN(C)Cc2cccc(F)c2)c(C)cc1[N+](=O)[O-] | . | . | 11%
C/C(O)=C\c1nc2ccccc2oc1=O | 3 | -6% | -3%
Cc1nc2ccc(S(=O)(=O)NC(C(=O)N3CCC(C)CC3)C(C)C)cc2s1 (stereo not given) | -3 | -2% | 6%
Cc1ccc2oc(=O)c3cc(C(=O)NCCN4CCc5ccccc5C4)sc3c2c1 | . | ? | 28µM*
Cc1ccc2c(c1)cc(CN(Cc1ccc3c(c1)OCO3)C(=O)c1cnccn1)c1nnnn12 | -5 | -7% | ?
Cn1ncc(Cl)c1C(=O)Nc1sc2c(c1C(N)=O)CCC2 | -8 | ? | ?
O=C(Nc1ccc(Cl)cc1C(=O)O)c1ccc2c(c1)C(=O)N(Cc1ccco1)C2=O | . | ? | 3.8µM*
CCC(C)(C)NC(=O)C(c1ccc(F)cc1)N(Cc1ccc(OC)cc1)C(=O)c1cnccn1 (stereo not given) | . | . | 0%
Cc1ccc(Cn2c(NCCc3ccccc3)nc3c2c(=O)n(C)c(=O)n3C)cc1 | 12 | -15% | -3%
CC(C)CCNC(=O)CNC(=O)c1cccs1 | 1 | -1% | 5%
CCCCOC(=O)Nc1ccc(C)c(Cl)c1 | 11 | 16µM* | 12%
O=C(CSc1nnc(Cc2ccccc2)n1-c1ccc(F)cc1)N1CCOCC1 | 11 | 7% | -62%
CC(=O)O[C@]1(C(C)=O)CC[C@H]2C3C=C(Cl)C4=CC(=O)[C@@H]5C[C@H]5[C@]4(C)C3CC[C@@]21C (stereo not given in full) | . | 4% | 3%
COc1ccc(CC(=O)Nc2cc(C)on2)cc1 | -11 | -6% | 0%
CCCCCCC#CC1C=CC(OC(=O)OCC)C(COC(=O)OCC)O1 (stereo not given) | . | . | 4µM*
CC(=O)c1oc2ccccc2c1NC(=O)CN1CCCCC1 | 6 | -8% | -10%
